Screening results as filed in PubChem BioAssay.
CYP2C19 act – cytochrome P450 2C19 (human) activation; P33261; recombinant CYP2C19, luciferin-H EGE luminescence; active compounds read high; 0 = fully inhibited enzyme, 1 = untreated enzyme; activation factor at 5 µM; 96,000 tested, under 10 active; AID 1025;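 active = activation factor of at least 2 at 5 µM in the primary screen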;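 note: 0 = wells with 2.5 mM tranylcypromine and 1 = vehicle-only wells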
CYP2C9 act – increases human cytochrome P450 2C9 activity; P11712; recombinant CYP2C9, luciferin-H conversion, luminescence; active compounds read high; factor 1 = untreated enzyme, 0 = blocked; activation factor at 5 µM; hit rate 1.4% among 96,000;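 active = activation factor of 2 or more for CYP2C9 at a 5 µM dose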;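 note: 0 = sulfaphenazole-blocked wells and 1 = vehicle-only wells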
Target sequence (P11712 whole entry, looked up): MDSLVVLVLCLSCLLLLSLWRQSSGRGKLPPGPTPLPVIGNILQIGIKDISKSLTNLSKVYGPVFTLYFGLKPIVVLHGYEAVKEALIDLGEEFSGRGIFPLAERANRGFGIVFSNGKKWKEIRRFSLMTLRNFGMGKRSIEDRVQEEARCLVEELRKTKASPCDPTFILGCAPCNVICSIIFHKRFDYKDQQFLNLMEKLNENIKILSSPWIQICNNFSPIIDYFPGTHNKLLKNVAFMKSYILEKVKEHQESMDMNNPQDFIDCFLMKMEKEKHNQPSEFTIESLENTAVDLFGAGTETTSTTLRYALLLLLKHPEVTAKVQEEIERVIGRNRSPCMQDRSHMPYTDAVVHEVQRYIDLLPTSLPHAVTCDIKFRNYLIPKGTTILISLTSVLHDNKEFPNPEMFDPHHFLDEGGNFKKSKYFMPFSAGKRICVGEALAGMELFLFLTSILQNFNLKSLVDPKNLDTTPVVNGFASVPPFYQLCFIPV
CYP2C19 inhib – blocks human cytochrome P450 2C19; P33261; CYP2C19 Supersomes, luciferin-H EGE luminescence, 30 min; inhibition, % at 5 µM; hit rate 21% among 96,000; AID 778;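 active = CYP2C19 inhibition above a set limit at 5 µM in the primary screen, cut at about 50% in these data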;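 note: plate controls were negative control wells for no effect and 2.5 mM tranylcypromine positive control for full effect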
Measles CPE – protection of cells from measles virus. Measles virus-infected cells, CPE protection, absorbance. protection (pct of control), % at 4 µM. hit rate 1.5% among 140,000; in the data active = protection mostly above about 24%, no sharp cut-off; inactive = mostly below about 26%
CYP2C9 inh – inhibitors of human CYP2C9 | P11712 | CYP2C9 Supersomes, luciferin-H conversion, luminescence | inhibition, % at 5 µM | hit rate 20% among 96,000 | AID 777;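 active = blocking of liver enzyme CYP2C9 beyond about 50% at 5 µM, limit read from the data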
Starred values were filed as active, the others as inactive; x = not tested or not shown. The list is not random: actives were taken first. Their share in the collection is about 22%.

SMILES	CYP2C19 act	CYP2C9 act	CYP2C19 inhib	Measles CPE	CYP2C9 inh
COC(=O)Cc1ccc2c3ccccc3n(C)c2c1	0.3	1	71*	24	4
CN(CC(=O)Nc1ccccc1Br)Cc1nc2ccccc2c(=O)[nH]1	0.2	0.2	83*	8	81*
N#Cc1ccc(-n2nccc2-c2cnc3n(c2=O)CCS3)cc1	0.1	0.8	92*	41*	24
COc1ccc(N2CCN(c3nc4c(c(=O)n(C)c(=O)n4C)n3CCCc3ccccc3)CC2)cc1	0.9	0.8	13	x	25
CCc1ccc(C2C3=C(CCCC3=O)OC3=C2C(=O)CCC3)cc1	x	x	x	10	x
N#Cc1nc(Cc2cccc3ccccc23)oc1NCc1ccco1	0.6	0.6	43	9	40
CS(=O)(=O)N1CCN(C(=O)c2ccc(Br)s2)CC1	0.1	0.6	94*	4	40
CCOc1ccc2[nH]c(=O)c(C(c3nnnn3Cc3ccco3)N3CCC(C)CC3)cc2c1 (centres undefined)	0.4	0.6	62*	6	40
Cc1cc2cc(CN(CCCO)S(=O)(=O)c3cccc4nsnc34)c(=O)[nH]c2cc1C	1	0.1	3	4	93*
O=C(O)CCSc1nc2ccc(Br)cc2[nH]1	1.1	1	-12	4	-4
CCCCNC(=O)C1CC(c2c(Cl)cccc2Cl)=NO1 (centres undefined)	0.7	4.8*	27	17	-385
Cc1nn(-c2ccccc2)c(C)c1/C=N/NC(=O)c1cc(-c2cccs2)[nH]n1	x	x	x	11	x
O=C(Nc1sc2c(c1C(=O)O)CCCCC2)c1ccco1	0.6	0.5	40	14	51*
Cc1ccc(/C=c2\sc3n(c2=O)CN(c2ccc(Br)cc2)CN=3)o1	0.7	0.4	34	3	62*
NNC(=O)CNC(c1ccccc1)c1cc(Br)ccc1NC(=O)c1ccccc1Br (centres undefined)	0.6	0.4	38	39	58*
CCOCCCNCc1cc(Br)ccc1OCc1ccccc1	x	x	x	16	x
CCOC(=O)c1csc(NC(=O)CSc2nnc(C3CC3)n2C)n1	1	1	-2	10	2
c1cncc(-c2nc(Oc3ccc(-c4nnco4)cc3)c3c4c(sc3n2)CCCC4)c1	0.1	0	93*	x	98*
O=c1cc(-c2ccc([N+](=O)[O-])cc2)nc2cc(-c3ccc(F)cc3)[nH]n12	x	x	x	6	x
CSc1nc2c(c(C(F)(F)F)n1)CC(C)CC2 (centres undefined)	1	1.1	-1	3	-6
O=C(COc1ccccc1C(=O)c1cnn(-c2ccccc2)c1)Nc1ccccc1	x	x	x	36	x
COc1ccc(S(=O)(=O)n2nc(OC(=O)C3CCCCC3)cc2N)cc1	1.1	1.1	-15	4	-12
Cc1cccc(-n2c(CCn3nc(C)c([N+](=O)[O-])c3C)n[nH]c2=S)c1	0.9	0.7	8	15	26
CCOc1ccc(Oc2c(/C=N/NC(C)=O)c(C)nn2-c2ccccc2)cc1	x	x	x	4	x
CCC(C)S(=O)(=O)c1snnc1C (centres undefined)	1	1.1	4	19	-12
SMILES	CYP2C19 act	CYP2C9 act	CYP2C19 inhib	Measles CPE	CYP2C9 inh
CCOC(=O)C1=C(C)NC2=C(C(=O)CCC2)C1c1cccnc1 (centres undefined)	0.7	0.7	35	44	32
COC(=O)c1ccc(NC(=O)CN2CCN(c3ccccc3C)CC2)cc1	x	x	x	2	x
Cc1ccc2c(c1)N1C(=O)c3ccccc3C1C1=C(CC(C)(C)CC1=O)N2 (centres undefined)	x	x	x	6	x
O=C(CN1C2CCCC1CC(NC(=O)c1ccccc1)C2)Nc1nccs1 (centres undefined)	x	x	x	9	x
C=CCNC(=O)C1CC(=O)N(c2ccc(Br)cc2)C1 (centres undefined)	0.7	1	32	2	2
CCCOC(=O)C1C2C=CC(C3CC23)C1C(=O)OCC(=O)c1ccccc1 (centres undefined)	0.1	0.3	91*	7	73*
O=C(c1cc2c(cc1Br)OCCCO2)N1CCCCC1	x	x	x	23	x
CCCN=Cc1sc2ccc(OCC)cc2c1O	0.3	1.5	69*	2	-52
Cn1c(CN2CCCC2)nc2cc(NS(=O)(=O)c3ccc(Cl)cc3)ccc21	0.8	1	20	8	2
CC(=O)Nc1ccc(S(=O)(=O)Nc2nc3c(s2)CCCC3)cc1	0.1	0.6	91*	20	43
COc1cc(C(=O)OCC(=O)Nc2c(F)c(F)c(F)c(F)c2F)cc(OC)c1OC	0.2	0.6	78*	1	35
Brc1ccc(-c2nnc(-c3ccco3)o2)cc1	0.8	0.9	16	4	6
O=C(CN1CCCCC1)Nc1ccc(NC(=O)c2ccccc2Cl)cc1Cl	x	x	x	10	x
COC(=O)c1ccc(CSc2nnc(N)s2)cc1	0.3	0.7	74*	8	26
O=C1CCC(=O)N1c1ccc(CSc2nnnn2C2CCCCC2)cc1	0.7	0.6	33	19*	40
c1ccc(Cc2nnc3sc(-c4ccco4)nn23)cc1	0.1	0.6	91*	10	43
CCCC(=O)N1c2ccccc2[C@@H](N(C(C)=O)c2ccccc2)C[C@H]1C	0.5	0.3	51*	2	73*
CCOc1ccc(N(Cc2cc3cc(OC)ccc3[nH]c2=O)C(=O)C2CCCO2)cc1 (centres undefined)	0.8	0.3	20	5	68*
COC(=O)c1ccc(Cl)c(NC(=O)CSc2ncn[nH]2)c1	0.3	0.6	74*	13	41
Cc1sc2ncnc(N/N=C/c3ccc(O)cc3)c2c1C	x	x	x	6	x
N#C/C(=C\N1CCOCC1)c1ccccc1	0.4	0.8	57*	2	24
CCCNC(=O)CSc1nnc(C)s1	0.8	0.8	17	4	22
Cc1ccnc(NS(=O)(=O)c2ccc(NC(=O)c3c(-c4ccccc4Cl)noc3C)cc2)n1	x	x	x	4	x
Cc1ccc(/C(COc2ccccc2O)=N\O)cc1	0.2	0.6	76*	2	41
O=C(NCc1cccnc1)C(=O)NCC1OCCN1S(=O)(=O)c1ccc(F)cc1 (centres undefined)	x	x	x	3	x
COc1ccc(C2OC34CCCCC3C(C#N)(C#N)C2(C#N)C(=N)O4)cc1 (centres undefined)	0.8	0.9	16	8	10
CCOC(=O)c1ccccc1NS(=O)(=O)c1ccccc1F	0.1	2.9*	89*	33*	-191
O=C(CN1CCN(c2ccccn2)CC1)Nc1ccc2ccccc2c1	0.7	0.4	28	1	55*
CN1CCN(NC(=O)c2cccc3ccccc23)CC1	x	x	x	6	x
